MOR-DOR inv ag – inverse agonists of human mu-delta opioid receptor heterodimerization | P35372+P41143 | cell-based MOR-DOR heterodimer luminescence, inverse agonism | inhibition, % at 9.3 µM | hit rate 0.21% among 340,000 | AID 504357; in the data active means inhibition above about 22%, passing the limit was not always enough
HTR5A ag – activates human HTR5A in OPRM1-OPRD1 agonist counter-screen. P47898. HTR5A agonist assay, luminescence, cell-based. activation, % at 9.3 µM. hit rate 0.61% among 340,000; in the data active means activation mostly above about 9.5%, no sharp cut-off; inactive means mostly below about 7.6%
Target sequence (P47898 whole entry, looked up): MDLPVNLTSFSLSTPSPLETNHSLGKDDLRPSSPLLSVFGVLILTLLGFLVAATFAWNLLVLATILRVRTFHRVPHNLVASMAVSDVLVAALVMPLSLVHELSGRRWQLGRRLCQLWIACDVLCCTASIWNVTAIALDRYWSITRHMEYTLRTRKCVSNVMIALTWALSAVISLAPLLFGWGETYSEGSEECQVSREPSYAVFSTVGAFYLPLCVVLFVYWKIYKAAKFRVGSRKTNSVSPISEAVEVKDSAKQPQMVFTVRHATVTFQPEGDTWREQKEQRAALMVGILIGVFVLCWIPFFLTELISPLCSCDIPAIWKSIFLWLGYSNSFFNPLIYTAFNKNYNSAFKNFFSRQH
HTR5A inv ag – HTR5A inverse agonism, opioid heterodimer counter-screen. P47898. HTR5A cell line, luminescence. inhibition, % at 9.3 µM. hit rate 0.083% among 340,000. AID 504634; in the data active means inhibition mostly above about 23%, no sharp cut-off; inactive means mostly below about 18%
MOR-DOR ag – agonists of human mu-delta opioid receptor heterodimerization | P35372+P41143 | cells, OPRM1-OPRD1 heterodimerization, luminescence | activation, % at 9.3 µM | hit rate 0.3% among 340,000 | AID 504326; in the data active means activation above about 18%
OPRM1-D1 inv cf – confirmation of human OPRM1-OPRD1 heterodimerization inverse agonists; cells expressing OPRM1/OPRD1 heterodimer, luminescence; inhibition, % at 9.3 µM; AID 504900; hit rate 20% among 580; shares compounds with MOR-DOR inv ag; in the data active means inhibition above about 32%
HTR5A inv count – inverse agonist of human HTR5A in OPRM1-OPRD1 counter-screen | shares compounds with MOR-DOR inv ag | HTR5A-expressing cells, luminescence, inverse agonism | inhibition, % at 9.3 µM | 580 tested, under 10 active | AID 504914; call rule not given here
A number is an active result; i = inactive; nt = no result shown. An excerpt weighted towards active compounds, which were near 1.1% of everything screened.

SMILES | MOR-DOR inv ag | HTR5A ag | HTR5A inv ag | MOR-DOR ag | OPRM1-D1 inv cf | HTR5A inv count
CCOc1ccc(C(=O)N2CCN(Cc3ccccc3)CC2)cc1 | i | i | i | i | nt | nt
COc1ccc2nc(NN=C(C)c3ccccn3)cc(C)c2c1 | 38.8 | i | i | i | i | i
CCn1nc([N+](=O)[O-])c(C(C#N)c2nc3cc(C(F)(F)F)ccc3s2)c(Cl)c1=O (stereo not given) | 30.9 | i | i | i | i | i
O=C(C[N+]1(CC#Cc2ccccc2)CCOCC1)c1ccc(Cl)cc1 | 33.5 | i | i | i | i | i
COc1cc(F)ccc1CN1CCC(n2nccc2NC(=O)C2CCOC2)CC1 (stereo not given) | i | i | i | i | nt | nt
CN1C(=S)SC(N2OC3C(=O)N(c4ccccc4)C(=O)C3C2c2ccc(Cl)cc2)C1(C)C (stereo not given) | i | i | i | i | nt | nt
Cc1ccccc1NC(=O)C(=O)NCCCN1CCOCC1 | i | i | i | i | nt | nt
CCn1c(Cl)c(C=O)s/c1=N\S(=O)(=O)c1ccccc1 | 33.5 | i | i | i | i | i
COc1ccc(N=C2C(=O)Nc3ccccc32)cc1 | 50.1 | i | i | i | i | i
CC1CCCCN1C(=O)COC(=O)C1CCN(S(=O)(=O)c2ccc3c(c2)OCCO3)CC1 (stereo not given) | i | i | i | i | nt | nt
CCN(CC(=O)Nc1ccc(NC(C)=O)cc1)C(=O)COc1ccc(C(=O)c2ccccc2)cc1 | i | i | i | i | nt | nt
O=C1Nc2ccccc2C1=Nc1cccc([N+](=O)[O-])c1 | 48.1 | i | i | i | i | i
CCC1=NC(c2ccc(Br)cc2)N(O)C1(C)C (stereo not given) | 33.1 | i | i | i | i | i
Cc1nn(CCCC(=O)Nc2c(F)cc(F)cc2Br)c(C)c1[N+](=O)[O-] | i | i | i | i | nt | nt
O=C1Nc2ccccc2C1=Nc1ccc(F)cc1 | 59.2 | i | i | i | i | i
O=C(Nc1ccc(Br)cc1)N1CCCCCCC1 | 33.1 | i | i | i | i | i
O=C(O)c1ccc2nc3c(nc2c1)-c1ccccc1C3=O | 41.5 | i | i | i | 45.8 | i
O=C1OCC/C1=C\c1ccc(O)cc1 | i | i | i | i | nt | nt
COc1cc(OC)cc(C(=O)NC(=S)Nc2nnn(C)n2)c1 | 41.1 | i | i | i | i | i
Cc1cccc(C)c1OCCCN1CCOCC1 | i | i | i | i | nt | nt
O=C(CNc1ccc(Br)cc1)c1ccccc1 | i | i | i | i | nt | nt
NS(=O)(=O)c1ccc(N=C2C(=O)Nc3ccccc32)cc1 | 64.4 | i | i | i | i | i
N#CC(C#N)=C1C=CC=CN1/C(=C\c1ccccc1Cl)C(=O)c1ccccc1 | 35.1 | i | i | i | i | i
COc1cc(/C=N/N=C2/C(=O)Nc3ccccc32)ccc1O | i | i | i | i | nt | nt
Cc1ccc(NC2(C#N)C(=O)Nc3ccccc32)cc1C (stereo not given) | 55.6 | i | i | i | i | i
SMILES | MOR-DOR inv ag | HTR5A ag | HTR5A inv ag | MOR-DOR ag | OPRM1-D1 inv cf | HTR5A inv count
O=C1CCC[C@@H]2C[C@@]3(C[C@@H]4CCN1[C@H]24)Nc1cc(Cl)ccc1NC3=NC1CCCCC1 | i | i | i | i | nt | nt
COc1cccc(-c2nn(-c3ccccc3)cc2CNC(C)Cn2cncn2)c1 (stereo not given) | i | i | i | i | nt | nt
O=C(CCCn1c(SCC(=O)c2ccc(Cl)cc2)nc2ccccc2c1=O)NCc1ccco1 | i | i | i | i | nt | nt
Cc1ccc2[nH]c(O)c(N=Nc3ccccc3C)c2c1 | 31.7 | i | i | i | i | i
COCCn1c(C)cc(/C=C2\NC(=S)N(C)C2=O)c1C | i | i | i | i | nt | nt
C=C[C@@H]1c2cc(C)ccc2N(S(=O)(=O)c2ccc(C)cc2)[C@H](c2ccc(OC(C)=O)cc2)C1(C#N)C#N | i | i | i | i | nt | nt
CC1(C(=O)Nc2nc3ccc(S(C)(=O)=O)cc3s2)CC1(Cl)Cl (stereo not given) | i | i | i | i | nt | nt
CC1CCN(C(=O)c2[nH]cnc2C(=O)NC2CCN(C(=O)OC(C)(C)C)CC2)CC1 | i | i | i | i | nt | nt
CN(C)C(=O)CSc1n[nH]c(=O)n1CCc1ccccc1 | 38.2 | i | i | i | i | i
CNC(=O)c1cc(C(=O)c2ccccc2Br)c[nH]1 | i | i | i | i | nt | nt
CCc1ccccc1N(C(C)=O)c1nc(CN=C=S)cs1 | i | i | i | i | nt | nt
COc1ccc(-c2cccc3c2NC(=O)C3=O)cc1OC | 63.5 | i | i | i | 41.7 | i
O=C(CSc1nnc(COc2ccc(Cl)cc2)o1)Nc1ccc(N2CCOCC2)cc1 | i | i | i | i | nt | nt
CC1(C)C(c2ccccc2)=NC(c2ccc(Br)cc2)N1O (stereo not given) | 46.5 | i | i | i | i | i
Cn1nnc(NC(=S)NC(=O)c2cccc3ccccc23)n1 | 40.8 | i | i | i | i | i
CC(C)C[C@@H]1NC(=O)N(CCCn2ccnc2)C1=O | i | i | i | i | nt | nt
COc1ccc(OC)c(N=C2C(=O)Nc3ccccc32)c1 | 41.5 | i | i | i | 44.9 | i
OC1=C(O)c2nc3ccccc3nc21 | 83.9 | i | i | i | 73.2 | i
COC(=O)c1cc(COC(=O)c2nc3nc(C)cc(C)n3n2)oc1C | i | i | i | i | nt | nt
NC1=NC(c2ccccc2)=NC1(NC(=O)c1ccccc1)C(Cl)Cl (stereo not given) | i | i | i | i | nt | nt
C=CCOC(=O)c1ccc(N2CCN(c3ccccc3)CC2)nc1 | i | i | i | i | nt | nt
COc1ccc(N=C2C(=O)Nc3ccc(C)c(Br)c32)cc1 | 69.5 | i | i | i | i | i
CCOC(=O)C1(CCCc2ccccc2)CCN(Cc2nccn2CC)CC1 | i | i | i | i | nt | nt
CC(C)(C)C(=O)NC(=S)NNC(=O)c1ccc(Cl)cc1Cl | 38.5 | i | i | i | i | i
COC(=O)c1ccc(NC2(C#N)C(=O)Nc3ccccc32)cc1 (stereo not given) | 82.5 | i | i | i | 64.2 | i
SMILES | MOR-DOR inv ag | HTR5A ag | HTR5A inv ag | MOR-DOR ag | OPRM1-D1 inv cf | HTR5A inv count
CCOC(=O)c1nnn(CC(=O)N2N=C(c3ccccc3)CC2c2ccccc2)c1C(=O)OCC (stereo not given) | i | i | i | i | nt | nt
O=C(Nc1ccc(O)c(-c2nc3ccccc3s2)c1)c1cccs1 | 35.5 | i | i | i | i | i
O=C(CNc1ccc(F)cc1)c1ccccc1 | 37.0 | i | i | i | i | i
Cc1cccc(NC(=O)Cn2nc(-c3cccs3)ccc2=O)c1C | i | i | i | i | nt | nt
CCO[C@@H]1OC(C(=O)NC2CC2)=C[C@H](c2csc3ccccc23)[C@H]1CCCO | i | i | i | i | nt | nt
Cc1ccc(-c2ccccc2NC(=O)C2C3C=CC(C3)C2C(=O)O)o1 (stereo not given) | 34.5 | i | i | i | i | i
CC(C)(C)c1ccc(OCC(=O)NNC(=S)NC(=O)c2ccccc2[N+](=O)[O-])c(Br)c1 | 32.5 | i | i | i | i | i
CCOC(=O)CSc1n[nH]c(=O)n1CCc1ccccc1 | i | i | i | i | nt | nt

Source: PubChem (The Scripps Research Institute Molecular Screening Center)
